Where “and” joins values, the source holds several entries; their conditions need not be identical. Equal entries are not always repeated. More than one record can exist for a structure, and the calls need not agree. Calls of active or inactive are those of the source. How the source made its calls: active means hit-call score of the fitted dose curve at least 0.9, where 1 is the maximum; inactive means score below 0.9.
Test: ATG_E_Box_CIS: Attagene CIS-FACTORIAL HepG2 Assay for human Enhancer Box (E-box) (AID 2282936)
Conditions: HepG2 E-box cis-reporter transcription, actives raise or lower the signal
How it was run: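 DMSO served as negative control and baseline for bidirectional fitting. Human hepatoma HepG2 cells, transiently transfected with cis-reporter constructs, were dosed 24 h; reporter mRNA read by RT-PCR and capillary electrophoresis.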

AC50, active:
COC(=O)[C@H]1[C@H]2C[C@@H]3c4[nH]c5cc(OC)ccc5c4CCN3C[C@H]2C[C@@H](OC(=O)c2cc(OC)c(OC)c(OC)c2)[C@@H]1OC 51.6 µM, CC(=O)O[C@]1(C(C)=O)CC[C@H]2[C@@H]3C=C(Cl)C4=CC(=O)[C@@H]5C[C@@H]5[C@]4(C)[C@H]3CC[C@@]21C 165 µM and 78.6 µM and 50.5 µM, Nc1nc(Cl)nc2c1ncn2[C@H]1C[C@H](O)[C@@H](CO)O1 11.4 µM, CCN(CC)CCOc1ccc(C(=C(Cl)c2ccccc2)c2ccccc2)cc1 11.9 µM

outcome, inactive:
CC(COCC(C)OC(=O)c1ccccc1)OC(=O)c1ccccc1 (stereo not drawn), COc1ccc(C(=O)Nc2nc3ccccc3c(NCc3ccccc3)c2C#N)cc1, Oc1ccc(O)cc1, O=C1O[C@H]([C@H](O)CO)C(O)=C1O, O=[Si]=O, O=C(O)c1cccnc1, CC(=O)O, CC(=O)O[C@]1(C(C)=O)CC[C@H]2[C@@H]3C=C(Cl)C4=CC(=O)[C@@H]5C[C@@H]5[C@]4(C)[C@H]3CC[C@@]21C, Cc1ccc(C(C)(C)C)c(O)c1, NC1CCCCC1, CC(C)(O)c1ccc(CNC(=O)c2cccnc2Oc2ccc(F)cc2)cc1, C/C=C/C=C/C(=O)O, CC(C)(C)c1ccccc1, S=c1[nH]c2ccccc2s1, O=C(NS(=O)(=O)/C=C/c1cccs1)c1ccc(F)cc1Br, O=C(N[C@@H](c1ccccc1)[C@@H]1CCCCN1)c1cccc(C(F)(F)F)c1Cl, CCOCCOCCO, CC(C)c1cccc(C(C)C)c1, CCN(CC)CCOc1ccc(C(=C(Cl)c2ccccc2)c2ccccc2)cc1

From PubChem BioAssay (EPA / NIEHS)
